# Experimental data taken from article PMC9928087, “Plasmids manipulate bacterial behaviour through translational regulatory crosstalk”.
# Target: T1, RsmQ (Pseudomonas fluorescens SBW25 plasmid …, UniProt UPI00015066B5 1-62)
# T1 sequence: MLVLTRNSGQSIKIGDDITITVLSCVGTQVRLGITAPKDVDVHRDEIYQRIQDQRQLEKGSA
# Test: SPR (ReDCaT); HBS-EP+ (10 mM HEPES, 150 mM NaCl, 3 mM EDTA, 0.05% v/v Tween 20, pH 7.4), 20 C, Biacore 8K, ReDCaT SA chip; high values mean tight binding
# Settings: protein: recombinant; tags: C-terminal TEV site + 6xHis; chain copies: 2; structured_DNA
sequence,measurement,value
GCCCTGTGTCCACGGATTGGCACAA,binding signal,82.5 ± 1.12 %Rmax
ATGGACGTCGCGCAGGAAGCGCAAA,binding signal,83.5 ± 1.31 %Rmax
